Outcome and AC50 data for seven molecules are collected here from PubChem BioAssay AID2283162 (EPA ToxCast).

Results filed as inconclusive are left out. The source made the active and inactive calls. How the source made its calls: active means hit-call score of the fitted dose curve at least 0.9, where 1 is the maximum; inconclusive means response in the unintended direction; inactive means score below 0.9.

This assay addresses human Insulin-like Growth Factor 1 Receptor (IGF1R), IGF1R (gene 3480) (UniProt P08069). Put plainly: NVS_ENZ_hIGF1R: NovaScreen (NVS) Enzymatic Assay for human Insulin-like Growth Factor 1 Receptor (IGF1R). On the procedure:
NVS_ENZ_hIGF1R is a biochemical, single-readout assay that uses extracted gene-proteins in a cell-free assay. Measurements were taken 1 hour after chemical dosing in a 384-well plate.NVS_ENZ_hIGF1R is one of one assay component(s) measured or calculated from the NVS_ENZ_hIGF1R assay. It is designed to make measurements of enzyme activity, a form of enzyme reporter, as detected with fluorescence intensity signals by Fluorescence and electrophoretic mobility shift technology.Data from the assay component NVS_ENZ_hIGF1R was analyzed into 1 assay endpoint. This assay endpoint, NVS_ENZ_hIGF1R, was analyzed in the positive analysis fitting direction relative to DMSO as the negative control and baseline of activity. Using a type of enzyme reporter, loss-of-signal activity can be used to understand changes in the enzymatic activity as they relate to the gene IGF1R. Furthermore, this assay endpoint can be referred to as a primary readout, because this assay has produced multiple assay endpoints where this one serves a enzymatic activity function. To generalize the intended target to other relatable targets, this assay endpoint is annotated to the kinase intended target family, where the subfamily is receptor tyrosine kinase.
Binding assays used specific radioligands (tritiated, iodinated) with non-radioactive competitive displacement ligands in agonist or antagonist protocols (as indicated) and various reference compounds and inhibitors to titrate specific binding to receptors and transporters. Most enzyme assays (CYPs, kinases, phosphatases, proteases, HDACs) used recombinant protein and specific substrates (fluorescence mostly, some colorimetric and radioactive) and inhibitors, followed by a biochemical separation of substrate and product. All assays for the biochemical HTS were initially run in duplicate at a single concentration (10 uM for CYP450 assays and 25 uM for all others). Assay-chemical combinations meeting a pre-defined threshold (e.g., 30% inhibition and other criteria defined below) were then run in singleton concentration-response format with maximum concentration of 20 uM for CYPs and 50 uM for all others. Each assay was run with positive and negative controls, and concurrent controls on every plate. The follow-up (secondary) screen tested active chemical-pairs in concentration series, as well as a few additional assays not tested in the primary screen, some selected negative inactives, and several cases re-run in the concentration series for confirmatory purposes.

Sequence of human Insulin-like Growth Factor 1 Receptor (IGF1R), IGF1R (gene 3480) (P08069 whole entry, looked up): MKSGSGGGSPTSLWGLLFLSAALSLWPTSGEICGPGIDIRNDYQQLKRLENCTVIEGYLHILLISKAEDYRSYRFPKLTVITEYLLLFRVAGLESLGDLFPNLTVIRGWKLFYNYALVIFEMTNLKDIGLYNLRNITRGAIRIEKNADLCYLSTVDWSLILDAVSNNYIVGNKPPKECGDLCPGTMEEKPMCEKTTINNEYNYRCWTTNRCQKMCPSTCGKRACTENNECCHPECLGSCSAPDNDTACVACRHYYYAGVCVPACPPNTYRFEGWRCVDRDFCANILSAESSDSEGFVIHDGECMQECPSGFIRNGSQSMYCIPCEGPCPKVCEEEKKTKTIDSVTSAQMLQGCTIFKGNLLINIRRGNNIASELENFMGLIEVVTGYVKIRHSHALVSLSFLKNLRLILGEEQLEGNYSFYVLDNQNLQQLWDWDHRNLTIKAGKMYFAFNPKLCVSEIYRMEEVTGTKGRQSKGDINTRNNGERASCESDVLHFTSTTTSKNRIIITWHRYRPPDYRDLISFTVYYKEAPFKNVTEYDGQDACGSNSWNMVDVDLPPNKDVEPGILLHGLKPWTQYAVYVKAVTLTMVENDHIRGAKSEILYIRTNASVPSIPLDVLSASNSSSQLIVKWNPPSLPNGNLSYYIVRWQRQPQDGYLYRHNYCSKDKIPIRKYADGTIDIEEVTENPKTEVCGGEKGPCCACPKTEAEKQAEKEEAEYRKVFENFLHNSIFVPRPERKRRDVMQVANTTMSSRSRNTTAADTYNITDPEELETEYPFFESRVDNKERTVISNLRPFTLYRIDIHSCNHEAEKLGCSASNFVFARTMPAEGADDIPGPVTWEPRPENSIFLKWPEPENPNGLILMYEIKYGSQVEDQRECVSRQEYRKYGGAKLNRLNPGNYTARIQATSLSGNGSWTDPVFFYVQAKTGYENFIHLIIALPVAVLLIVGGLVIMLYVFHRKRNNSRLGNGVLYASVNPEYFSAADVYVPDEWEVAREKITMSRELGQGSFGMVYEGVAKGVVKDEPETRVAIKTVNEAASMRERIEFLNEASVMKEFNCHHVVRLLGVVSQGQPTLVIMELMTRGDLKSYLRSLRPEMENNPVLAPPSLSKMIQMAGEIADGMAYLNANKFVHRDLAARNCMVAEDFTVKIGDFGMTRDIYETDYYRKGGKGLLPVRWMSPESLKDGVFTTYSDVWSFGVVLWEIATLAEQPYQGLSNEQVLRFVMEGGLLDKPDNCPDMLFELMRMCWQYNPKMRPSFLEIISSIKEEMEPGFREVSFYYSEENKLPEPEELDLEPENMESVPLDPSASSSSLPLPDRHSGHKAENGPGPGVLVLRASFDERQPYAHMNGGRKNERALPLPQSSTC

Take `CCCCc1ccc2c(n1)[C@@H](c1ccc(OC)cc1C[C@H](C)C(=O)O)[C@H](C(=O)O)[C@H]2c1ccc2c(c1)OCO2`: the molecule was classed as inactive. Usually AC50 stands for the midpoint of the concentration-response curve, whichever way the signal moves. As for `COc1cc(C(=O)NC2CCN(C)CC2)ccc1Nc1ncc2c(n1)N(C1CCCC1)CC(F)(F)C(=O)N2C`, the AC50 is 23.2 µM (active).

Consider `CCCCCCCC/C=C\CCCCCCCC(=O)OC[C@@H](O)[C@H]1OC[C@H](O)[C@H]1O`, for which the outcome was inactive. Same read-out and setting: to `c1ccc(C(O[C@@H]2CCCN(CCc3ccc4c(c3)OCO4)C2)c2ccccc2)cc1` belongs “inactive”; to `CN(C)C(=O)NC1(c2ccccc2)CCN(CCC[C@]2(c3ccc(Cl)c(Cl)c3)CCCN(C(=O)c3ccccc3)C2)CC1`, “inactive”. For the molecule `O=C(O)CC(O)(CC(=O)O)C(=O)O`, the AC50 was 5.18 µM (active). Turning to `CC(C)c1cccc(C(C)C)c1NC(=O)NS(=O)(=O)c1cc(C(C)(C)O)co1`, the molecule was called inactive.
